Source: PubChem BioAssay AID1159580 (chemical genetic matrix, 2015)
The campaign covered roughly 5,500 compounds. About 2,000 (36%) were called active. Inconclusive results (about 18%) are left out. Rule as the data show it: active = normalized growth mostly below about 0.91 (no sharp cut-off); inconclusive = no clear call, values can overlap the other calls; inactive = mostly above about 0.92. This is one part of the list.

Assay: chemical genetic growth profiling, strain panel (AID 1159580);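 also: tested at 20 µM; growth read once vehicle control cultures reached saturation at 30 °C; 1 = growth at the plate median or of vehicle wells; lower values mean less growth of the strain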
Settings: S. cerevisiae deletion strains, growth OD

Measured: normalized growth

CN(CCOc1ccc(C[C@H](Nc2ccccc2C(=O)c2ccccc2)C(=O)O)cc1)c1ccccn1
inactive: locus YAL013W, strain DEP1, hits give low values 0.992 | locus YAL040C, strain CLN3, hits give low values 1.09 | locus YCL061C, strain MRC1 (second series), hits give low values 0.999 | locus YDR363W, strain ESC2, hits give low values 0.994 | locus YER002W, strain NOP16, hits give low values 1 | locus YGR078C, strain PAC10, hits give low values 1.02 | locus YMR263W, strain SAP30, hits give low values 1 | locus YMR307W, strain GAS1, hits give low values 0.996 | locus YNL175C, strain NOP13, hits give low values 1 | locus YNL197C, strain WHI3, hits give low values 0.994 | locus YNL224C, strain SQS1, hits give low values 0.992 | locus YOR083W, strain WHI5 (second series), hits give low values 1.1 | locus YPL055C, strain LGE1, hits give low values 1
